# ± gives the standard deviation.
# System: EfPiwi piRISC loaded with piRNA #1 (26 nt)
# Test: pre-steady-state target cleavage rate (min^-1); auxiliary factor: 500 nM Ephydatia muelleri Gtsf1; guide: piRNA #1 5'p-UGAGGUAGUAGGUUGUAUAGUAUCCA; MIWI and MILI are mouse PIWI proteins and EfPiwi is from a freshwater sponge; tags in brackets are library labels; higher = faster piRNA-guided slicing of the target
# In short: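 For Cleave-'n-Seq, a transcribed, DNA-blocked target RNA library […] met 1 nM active affinity-purified piRISC with one synthetic guide at 33 °C for 0–8 or 0–960 min in HEPES–potassium acetate buffer, with or without 500 nM GTSF1 partner protein. Uncleaved targets were sequenced and normalised to depth and weakly complementary targets, with three trials pooled and k3 capped at 0.0001 min^-1. A burst-and-steady-state fit supplied the pre-steady-state cleavage rate.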
row,Sequence,pre-steady-state target cleavage rate
1,GGAGACCAUACUAUACAACCUACAUGGAGA [g8:g23:cont:t1A],0.00382 ± 0.0038
2,GGAGAGGAUACUAUACAACCUUACUACCUCA,0.00845 ± 0.0045
3,GGAGACCUAUGAUAUGUACCUAUUACCUCA,< 0.0001
4,GGAGACCUAACUAUACCAACCUACUACCUCA,0.00536 ± 0.0036
5,GGAGAGGAUACUAUACAACCUAGUACCACA,0.00381 ± 0.0016
6,GGAGAGCAUACUAAACAACCUACUACCUCA,0.00417 ± 0.0033
7,GGAGACCUAACAAAACAACCUACUACCUCA,0.00903 ± 0.0046
8,GGAGACCAUACAUACAACCUACUACCUCA,0.0126 ± 0.0066
9,GGAGACCAUACUAUACAACCUACUUCGUCA,0.00491 ± 0.0039
10,GGAGACGAUACUAUACAACCUUCUACCUGA,0.0056 ± 0.0024
11,GGAGUGGAUACUAUACAACCUACUUCCACA,0.00294 ± 0.0024
12,GGAGACCUAUGAUAUGUACCCACUACCUCA,< 0.0001
13,GGAGACGAUACUAUACAUCGUACUACCUCA,0.00254 ± 0.0012
14,GGAGUGGAUACUAUACAACGAUCUACCUCA,0.00198 ± 0.0014
15,GGAGACCUAUGAUAUGUACCUACAUACCUCA,< 0.0001
16,GGAGAGGAUACUAUACAACCUUCUACGUCA,0.00356 ± 0.0021
17,GGAGACGUAUCUAUACAACCUACUACCUCA,0.00913 ± 0.0041
18,GGAGACCAUACUAUACAACCUACUAGGUCA,0.00366 ± 0.0023
19,GGAGACCUAACUAUACAACCACUACCUCA,0.00546 ± 0.0044
20,GGAGUGGAUACUAUACUACCUACAACCUCA,0.00209 ± 0.0019

row,Sequence,pre-steady-state target cleavage rate
1,GGAGACCUAUGAAUACAACCUACAUGCUCA,< 0.0001
2,GGAGACGAUACUAUACAACCUACUACCUA,0.104 ± 0.038
3,GGAGUGGAUUCUAUACAAGCUACUACCUCA,0.00371 ± 0.0019
4,GGAGACGAUACUUAUCAACCUACUACCUCA,0.00522 ± 0.0041
5,GGAGAGGAUACAAUACAACCUACAACCUCA,0.00231 ± 0.0018
6,GGAGAGGAUACUAUACUAACCUACUACCUCA,0.0128 ± 0.007
7,GGAGACCAUACUAUACAACGUACAACCUCA,0.00296 ± 0.0025
8,GGAGAGGAAUGUAUACAACCUACUACCUCA,0.0061 ± 0.0042
9,GGAGAGGAUACUAUACAACCUAGAACCUCA,0.00379 ± 0.0022
10,GGAGACGAUACUAUACAACCUACUACCAGA,0.00503 ± 0.0015
11,GGAGAGGAUACUAUAGAACCUACUACCUCA,0.00475 ± 0.0023
12,GGAGACCUAACUAUACAACCUACUGCCUCA,0.0364 ± 0.015
13,GGAGACGAAACUAUACUACCUACUACCUCA,0.00498 ± 0.0023
14,GGAGUGGAUACUAUACAACCUACUCACCUCA,0.00247 ± 0.0014
15,GGAGACCAUACUAUACUACCUACUUCCUCA,0.00301 ± 0.0023
16,GGAGACCUAUGUAUACAACCUACAUGCUCA,< 0.0001
17,GGAGACCUAUGUAUAGAACCUUCUACCUCA,< 0.0001
18,GGAGUGGAUACUAUACAACCUUCUACGUCA,0.00426 ± 0.0016
19,GGAGAGGAUACUAUACAACCUAGAUCCUCA,0.00241 ± 0.0021
20,GGAGUGGAUACUAUACAACCUGACUACCUCA,0.00415 ± 0.002
